# The supplement of paper PMC6555819
# Columns and labels:
# Assay in all cases: PBM binding z-score (relative to random genomic background probes); higher = stronger binding; sequences stand for … in GC…GCGATTGACAGCGTAGAATGAAGG
# [1] = test system: FXR:RXRa (NR concentration 270 nM, RXRa partner concentration 90 nM)
# Outline: (§1)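 Binding z-scores take random background probes as their reference. They come from custom Agilent 4×180K protein-binding microarrays incubated 1 h with ligand-free nuclear receptor dimers, with antibodies against each partner (one per run) detecting binding. Scanned fluorescence was regression-normalized.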
# [2] = test system: LXRa:RXRa (NR concentration 270 nM, RXRa partner concentration 90 nM)
# Outline: as §1
# [3] = test system: LXRa homodimer (NR concentration 270 nM)
# Outline: as §1
# [4] = test system: LXRb:RXRa (NR concentration 270 nM, RXRa partner concentration 90 nM)
# Outline: as §1
# [5] = test system: LXRb homodimer (NR concentration 270 nM)
# Outline: as §1
# [6] = test system: PPARa:RXRa (NR concentration 270 nM, RXRa partner concentration 90 nM)
# Outline: as §1
# [7] = test system: PPARg:RXRa (NR concentration 180 nM, RXRa partner concentration 90 nM)
# Outline: as §1
# [8] = test system: PPARg:RXRa 270nM:90nM, anti-RXR (NR concentration 270 nM, RXRa partner concentration 90 nM)
# Outline: as §1
# [9] = test system: PPARg:RXRa 30nM:10nM, anti-RXR (NR concentration 30 nM, RXRa partner concentration 10 nM)
# Outline: as §1
# [10] = test system: PPARg:RXRa 90nM:30nM, anti-RXR (NR concentration 90 nM, RXRa partner concentration 30 nM)
# Outline: as §1
Sequence,PBM binding z-score [1],PBM binding z-score [2],PBM binding z-score [3],PBM binding z-score [4],PBM binding z-score [5],PBM binding z-score [6],PBM binding z-score [7],PBM binding z-score [8],PBM binding z-score [9],PBM binding z-score [10]
ATATGTAGGTTAGCTGGGATCATTCAGACTAGGC,0.641,0.823,0.0491,0.629,0.181,2.71,3.18,2.72,0.999,1.85
CTCGAAAGGTCGCTTGAGGTGAGTATACGGATAA,4.18,3.88,-0.291,2.68,-0.203,4.15,2.15,2.92,0.841,1.64
CAAACTAGGTCACAAAGGTCAAAGTCCGTGCGTA,7.43,6.7,7.48,6.59,3,6.49,10.3,8.31,7.58,8.55
ATCTCTAGGTATAGTTCAGTGAAAGATCGATAGA,0.622,1.11,0.814,0.685,1.21,0.726,0.816,1.55,0.666,1.4
CCAGACAGGTGAAACGTAACTCAGTCTGGTACGC,-0.253,-0.0571,-0.351,-0.105,-0.651,0.658,0.947,0.946,-0.101,0.589
ATCGAAAGGTCGACGAGGTGATTATACACCGTTT,4.8,3.43,0.0538,2.93,0.337,4.39,2.85,3.08,1.22,2.14
CAGCCTAGGTCAGGGCCAGAATAGGAGGAACGTT,1.68,0.905,-0.589,0.734,-1.02,2.04,1.06,0.725,-0.241,0.0702
CTGGAAAGGTCGGTTGAGGTGAGTATACGGATAA,2.81,1.32,0.136,1.12,-0.219,2.57,0.576,0.975,-0.182,0.424
CAAACTAGGTCACAGAGGTCAGAGTCCGTGCGTA,6.35,5.23,4.71,4.72,0.859,6.11,9.99,7.88,6.14,7.84
CGTCCAAGGTCAGAGAGGTCGGTGAATGCCGAGT,4.71,3.52,0.408,2.4,-0.461,3.87,2,2.92,0.323,1.8
CGTCAAAGTTCAAGGTAACGCAACAGAAAGCAGC,6.65,5.28,2.35,3.52,1.08,4.51,4.65,5.25,2.32,4.14
CGAACGAGGGCATGAGTTGATGGCAAATGCCGAT,0.483,0.315,-0.503,-0.235,-0.92,1.4,1.24,1.34,-0.207,0.832
ACTCGGAGGACAAAGGTCAGTGCTACGCCAGTGA,3.58,3.67,1.45,2.94,0.443,4.64,6.76,6.58,5.31,7.31
CAAACTAGGTCACAGGTCAAAGTCGAGCCAACCA,6.7,5.19,3.25,4.68,1.16,6.88,12.3,9.67,10.4,11
TCATATAGGTAAACAGGTGAAATTCCGTAAGTTA,1.25,1,0.35,1.2,-0.0512,2.32,2.75,3.22,4.19,3.8
ATCGAAAGCTCGAGGTGAGTATAGAGAAAGGGAA,-0.382,-0.596,-0.515,-0.793,-0.851,-0.028,0.163,-0.516,-0.268,-0.554
TGAATGAGGTTAAAGATCAGGGATCGTGGCGTCG,2.72,2.32,-0.45,1.43,0.3,4.23,5.54,6.39,4.69,6.83
GTACCAAGGTGAATGGGTCGTTGATGAGTAGGCG,0.456,0.288,-0.238,0.0453,-0.983,1.71,1.26,1.19,0.195,0.732
ATCTCTAGGTTAAGTTCAGTGAAAGATCGATAGA,1.78,2.76,1.8,1.49,1.76,2.41,1.87,2.34,1.11,1.83
CCTTACGGGTCACTGACAGGTTATAACATTTGGA,5.58,4.49,0.519,3.76,0.0468,5.18,4.66,4.61,1.74,3.38
CTACCAAGGTGAACAAGGTTGTTGATTACTATTC,0.708,0.561,-0.172,1.36,-0.417,1.53,0.7,0.746,-0.199,0.615
TCATATACGTAAAAGGTGAAAGTCGGTGTGGTAA,1.58,1.77,0.215,1.7,0.467,2.81,1.68,3.88,4.6,4.19
TCCTGTAGATCAATAGAGGTTAAGAAAGTGCGCT,0.952,3.56,0.803,1.93,0.0925,1.74,-0.0634,1.63,2.77,2.39
CCTAGCAGGCCAATCTGGGTAACTCAAGGCTTGA,-0.2,-0.684,-0.736,-0.904,-0.796,0.0569,-0.0846,-0.366,-1.08,-0.958
